Assay results: the supplement of paper PMC13380429

Tested on: Vero E6 infected with SARS-CoV-2
Test: inhibition of SARS-CoV-2 cytopathic effect; higher = more antiviral protection, active = above 15
Conditions: 48 h

Measured: inhibition of SARS-CoV-2 cytopathic effect

O=S(=O)(N[C@H](CO)C(C(F)(F)F)C(F)(F)F)c1ccc(Cl)s1 [begacestat]
inactive: 1 nM -4.03% | 8.33 nM -5.1% | 100 nM -1.3% | 833.33 nM -4.51% | 10000 nM -7.85%

O=C(O)CCCc1c[nH]c2ccccc12 [3-indolebutyric-acid]
inactive: 1 nM -1.83% | 8.33 nM -1.26% | 100 nM 0.03% | 833.33 nM -3.61% | 10000 nM -2.44%

C[C@]12CCC(=O)C=C1CC[C@@H]1[C@@H]2CC[C@@]2(C)[C@H]1CC[C@]2(O)C(=O)CO [cortodoxone]
inactive: 1 nM -0.53% | 8.33 nM -0.71% | 100 nM 1.21% | 833.33 nM 0.07% | 10000 nM -1.41%

COc1ccc(-c2csc(NC(=O)[C@H]3CCCCN3S(=O)(=O)c3ccc(C)cc3)n2)cc1
inactive: 1 nM 0.8% | 8.33 nM 2.33% | 100 nM 1.23% | 833.33 nM 2.63% | 10000 nM 1.27%

CC1(C)N=C(N)N=C(N)N1OCCCOc1cc(Cl)c(Cl)cc1Cl
inactive: 1 nM -1.05% | 8.33 nM 0.38% | 100 nM 0.21% | 833.33 nM 0.74% | 10000 nM -2.49%

CN(C)c1cc(CNCC(C)(C)C)c(O)c2c1C[C@H]1C[C@H]3[C@H](N(C)C)C(O)=C(C(N)=O)C(=O)[C@@]3(O)C(O)=C1C2=O [omadacycline]
inactive: 1 nM -0.66% | 8.33 nM 0.51% | 100 nM 1.58% | 833.33 nM -0.64% | 10000 nM -1.14%

COC(=O)Nc1ccc(-c2nc(N3CCOCC3)c3cnn(C4CCN(C(=O)OC)CC4)c3n2)cc1
inactive: 1 nM 1.39% | 8.33 nM 1.76% | 100 nM 4.01% | 833.33 nM 0.99% | 10000 nM 2.63%

CC[C@@H]1Cn2c(c3nc(-c4ccccc4)nc-3n(C)c2=O)N1
inactive: 1 nM -0.6% | 8.33 nM -0.25% | 100 nM -1.09% | 833.33 nM 0.66% | 10000 nM 1.21%

Cc1cnc(CNC(=O)c2c(=O)c3ccc(N4CCCN(C)CC4)nc3n3c2sc2ccccc23)cn1
inactive: 1 nM 0.83% | 8.33 nM -2.59% | 100 nM -1.2% | 833.33 nM 4.48% | 10000 nM 0.59%

CNc1cc2[nH]c(=O)n(-c3ccc(NC(=O)NS(=O)(=O)c4ccc(Cl)s4)cc3)c(=O)c2cc1F [elinogrel]
inactive: 1 nM 3.26% | 8.33 nM 1.24% | 100 nM -3.68% | 833.33 nM 3.74% | 10000 nM -1.62%

Cn1ncc(Cl)c1-c1cc(C(=O)N[C@H](CN)Cc2cccc(F)c2)sc1Cl
inactive: 1 nM 0.2% | 8.33 nM -1.05% | 100 nM -0.95% | 833.33 nM -0.24% | 10000 nM -2.44%

O=C(N/N=C/c1ccc([N+](=O)[O-])o1)c1cc([N+](=O)[O-])cc([N+](=O)[O-])c1O [nifursol]
inactive: 1 nM 0.19% | 8.33 nM 3.21% | 100 nM 2.56% | 833.33 nM 2.62% | 10000 nM 2.82%

CCCCCCCCCCCCCCCC=O [1-hexadecanal]
inactive: 1 nM 0.5% | 8.33 nM 2.85% | 100 nM -0.54% | 833.33 nM -0.08% | 10000 nM 1.56%

CCN(CC)Cc1cc(Nc2ccnc3cc(Cl)ccc23)ccc1O [amodiaquine]
inactive: 1 nM 3.02% | 8.33 nM 3.97% | 100 nM 0.97% | 833.33 nM -1.05%
active: 10000 nM 44.7%

CCOC(=O)OC(C)OC(=O)[C@@H]1N2C(=O)[C@@H](NC(=O)[C@H](N)c3ccccc3)[C@H]2SC1(C)C (stereo not given in full) [bacampicillin]
inactive: 1 nM 8.5% | 8.33 nM 1.16% | 100 nM -0.89% | 833.33 nM -1.91% | 10000 nM -2.49%

COc1ccc(CCN(C)CCc2ccc(OC)c(OC)c2)cc1OC
inactive: 1 nM 0.34% | 8.33 nM 3.91% | 100 nM 0.58% | 833.33 nM 4.35% | 10000 nM 3.64%
